# Source: PubChem BioAssay (NCATS)
# Inconclusive results are not listed. Active and inactive are the calls of the source. The call rests on the fitted dose curve; in most records, active means well fitted inhibition curve with a large enough effect; inconclusive means small, poorly fitted or top-dose-only effect; inactive means flat fitted curve, though single readings scatter.
# Key:
# [1] = test system: HaCat; assay: Cytotoxic Profiling of Annotated Libraries Using Quantitative High-Throughput Screening (AID 1296008); conditions: Five cell lines viability, CellTiter-Glo ATP luminescence, 48-72 h; max response: stronger effect = lower value; further: potency means the concentration at half of the fitted maximal effect; on max response: on the % scale 0 is the no-effect control and ±100 the full control effect
# Summary of the method: (§1)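 Compounds were pin-transferred onto cells and incubated 48 or 72 hr at 37 degree Celsius, 95% humidity. CellTiter-Glo was added, plates sat 10 min at room temperature, then ATP-coupled luminescence was imaged as the viability read-out.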
# [2] = test system: KB-3-1; assay: as above; conditions: Five cell lines viability, CellTiter-Glo ATP luminescence, 48-72 h; max response: stronger effect = lower value
# Summary of the method: as §1
# [3] = test system: HEK293; assay: as above; conditions: Five cell lines viability, CellTiter-Glo ATP luminescence, 48-72 h; max response: stronger effect = lower value
# Summary of the method: as §1
# [4] = test system: NIH3T3; assay: as above; conditions: Five cell lines viability, CellTiter-Glo ATP luminescence, 48-72 h; max response: stronger effect = lower value
# Summary of the method: as §1
# [5] = test system: TAB109; assay: qHTS profiling for inhibitors of Plasmodium falciparum proliferation (AID 504749); further: potency means the concentration at half of the fitted maximal effect; conditions: P. falciparum in erythrocytes, SYBR Green DNA, 72 h; series mostly up to 28.7 µM
# Summary of the method: (§2)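 Quantitative HTS: compounds pinned into medium, infected erythrocytes added (0.3% parasitemia, 2.5% hematocrit), 72 h culture at 37 C under 5% CO2. Saponin/Triton lysis with SYBR Green I, overnight RT, then fluorescence read.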
# [6] = test system: TAB113; assay: as above; conditions: P. falciparum in erythrocytes, SYBR Green DNA, 72 h; series mostly up to 28.7 µM
# Summary of the method: as §2
# [7] = test system: TAB165; assay: as above; conditions: P. falciparum in erythrocytes, SYBR Green DNA, 72 h; series mostly up to 28.7 µM
# Summary of the method: as §2
# [8] = test system: W2; assay: as above; conditions: P. falciparum in erythrocytes, SYBR Green DNA, 72 h; series mostly up to 28.7 µM
# Summary of the method: as §2
# [9] = test system: HACAT; assay: qHTS assay to identify novel small-molecules to repurpose for Merkel cell carcinoma treatment (AID 1296009); conditions: MCC and control cell lines, CellTiter-Glo viability, 72 h; at 44.8 µM (top of the series) unless noted
# Summary of the method: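 Viability readout: ATP luminescence (CellTiter-Glo) after 72 hr drug exposure at 37 degree celsius. Dose-response format was 8 points for NPC and 11 points for MIPE; data normalized to in-plate controls.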
# Further: nearly all actives have a fitted effect of over 60% in size.
smiles,measurement,setting,value
Cc1ccc(-n2[nH]c(C)c(N=Nc3cccc(-c4cccc(C(=O)O)c4)c3O)c2=O)cc1C,Potency,[1],21100 nM (active)
same,max response,[2],-13.9% (inactive)
COc1cc(OC)c(C=CS(=O)(=O)Cc2ccc(OC)c(NCC(=O)O)c2)c(OC)c1,Potency,[3],118 nM (active)
same,max response,[1],3.08% (inactive)
same,Potency,[4],105 nM (active)
CN1CCCN(C(=O)c2cccc(-c3ccc(C=C4C(=O)Nc5ccc(Cl)cc54)o3)c2)CC1,Potency,[3],1320 nM (active)
same,Potency,[2],23500 nM (active)
N#CC(=C(N)Sc1ccc(N)cc1)c1ccccc1C(F)(F)F,Potency,[1],1660 nM (active)
same,max response,[2],-9.42% (inactive)
NC(=O)N1CCC(CC(=O)N2CCC([C@H]3c4ncc(Br)cc4CCc4cc(Cl)cc(Br)c43)CC2)CC1,Potency,[3],1320 nM (active)
same,Potency,[1],10500 nM (active)
same,max response,[4],-22.6% (inactive)
CCCCCN=C(N)NN=Cc1c[nH]c2ccc(OC)cc12,Potency,[3],7430 nM (active)
same,Potency,[2],10500 nM (active)
same,Potency,[4],13200 nM (active)
CCC(C(=O)O)C1CCC(C)C(C(C)C(O)C(C)C(=O)C(CC)C2OC3(C=CC(O)[C@@]4(CC[C@](C)(C5CC[C@@](O)(CC)C(C)O5)O4)O3)C(C)CC2C)O1 (some centres not stated),Potency,[5],1000 nM (active)
same,Potency,[6],891 nM (active)
same,Potency,[7],708 nM (active)
same,Potency,[8],757 nM (active)
same,Potency,[3],1180 nM (active)
same,Potency,[4],8330 nM (active)
C=CC(=O)Nc1cc(NC(=O)c2ccc(C)c(NC(=O)c3ccno3)c2)cc(C(F)(F)F)c1,outcome,[1],inactive
same,max response,[4],-0.953% (inactive)
same,outcome,[9],inactive
CCCNC(=O)[C@H]1O[C@H]1C(=O)N[C@H](C(=O)N1CCC[C@@H]1C(=O)OC)C(C)CC (some centres not stated),Potency,[3],10500 nM (active)
same,outcome,[1],inactive
same,outcome,[9],inactive
